Where “and” joins values, the source holds several entries; their conditions need not be identical. Identical values can stand only once. The campaign covered roughly 110,000 compounds. About 730 (0.66%) were called active. No stated cut-off is given here; in the data, active means inhibition above about 50%; inconclusive means no clear call, values can overlap the other calls; inactive means below that. For the sample, actives were picked, then their nearest neighbours and some compounds at random.
biological target: Tyrosine-protein phosphatase non-receptor type 7 (Homo sapiens) (UniProt P35236); test: inhibitors of human HePTP phosphatase, primary screen, biochemical, absorbance, leukemia target (AID 521); conditions: recombinant HePTP phosphatase activity, OD absorbance; at 20 µM; hits give high values;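 further: plate controls were vehicle for no effect and reference inhibitor for full effect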
Sequence (P35236 whole entry, looked up): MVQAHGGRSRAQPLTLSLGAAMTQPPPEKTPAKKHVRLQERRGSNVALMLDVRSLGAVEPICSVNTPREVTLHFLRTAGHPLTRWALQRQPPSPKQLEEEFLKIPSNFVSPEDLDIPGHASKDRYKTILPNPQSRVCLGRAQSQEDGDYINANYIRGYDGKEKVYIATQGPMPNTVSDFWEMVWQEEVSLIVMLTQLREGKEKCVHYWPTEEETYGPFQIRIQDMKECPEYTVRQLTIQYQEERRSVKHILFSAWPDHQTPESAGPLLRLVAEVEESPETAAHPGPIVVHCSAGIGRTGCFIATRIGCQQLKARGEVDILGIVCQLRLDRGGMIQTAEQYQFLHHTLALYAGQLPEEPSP

Q: O=C(Nc1nccs1)C(c1ccccc1)c1ccccc1 was tested. Which inhibition did it give?
A: -5.8% (inactive)

Q: With COC(=O)c1cc(NC(=O)c2ccc(-c3cc(Cl)ccc3Cl)o2)cc(C(=O)OC)c1 as the compound, how does the inhibition read?
A: -24.3% (inactive)

Q: Which inhibition does the source give for Cc1ccc(N(CC(O)CN2CCCC2)S(=O)(=O)c2ccccc2)cc1 (centres undefined) here?
A: -3.8% (inactive)

Q: Which inhibition does the source give for CCOC(=O)C1=C(C)N=c2s/c(=C\c3ccc4c(c3)OCO4)c(=O)n2C1c1ccc(OC)c(Br)c1 (centres undefined) here?
A: 3.8% (inactive)

Q: How did the inhibition turn out when CC1=NN(c2ccc(S(N)(=O)=O)cc2)C(=O)/C1=C\c1ccc(-c2ccc(Cl)c(C(=O)O)c2)o1 was run?
A: 9.9% (inactive)

Q: O=C1C2C3CC4C2C(=O)C2(c5ccccc5)C1C3C42 (centres undefined) was tested. Which inhibition did it give?
A: -6.6% (inactive)

Q: How did the inhibition turn out when O=C1Nc2ccccc2/C1=N\N=C\c1c(F)cccc1Cl was run?
A: 14% (inactive)

Q: With CCOc1cc(C(=O)Nc2ncccn2)cc(OCC)c1OCC as the compound, how does the inhibition read?
A: -0.3% (inactive) and 8.9% (inactive)

Q: Which inhibition does the source give for COC(=O)c1ccccc1NC(=O)COc1cccc2ccccc12 here?
A: 3.5% (inactive)

Q: With Cc1ccccc1NC(=O)c1cnn(-c2ccccc2)c1NC(=O)c1ccco1 as the compound, how does the inhibition read?
A: 7.2% (inactive)

Q: Which inhibition does the source give for CCC(=O)Nc1sc(C(=O)N2CCCCC2)c(C)c1C#N here?
A: 7.4% (inactive)

Q: For COc1ccc(-c2nc3ccccc3c(C(=O)Nc3ccc(C(C)=O)cc3)c2C)cc1, which inhibition is on record?
A: -9.2% (inactive)

Q: For COc1ccc([N+](=O)[O-])cc1-c1ccc(/C=C(\C#N)c2nc3ccc(C)cc3[nH]2)o1, which inhibition is on record?
A: 103% (active)

Q: How did the inhibition turn out when Cc1cccc(NC(=O)c2ccc(NC(=O)COc3ccc(Cl)cc3Cl)cc2)c1 was run?
A: 6.4% (inactive)

Q: For CCc1ccc(-n2c(C)cc(/C=C3/SC(=S)NC3=O)c2C)cc1, which inhibition is on record?
A: 7.1% (inactive)

Q: For Cc1ccc(S(=O)(=O)Nc2ccc(NC(=O)C3C4C=CC(O4)C3C(=O)O)cc2)cc1 (centres undefined), which inhibition is on record?
A: -5.5% (inactive)

Q: How did the inhibition turn out when Clc1ccccc1OCCCN1CCOCC1 was run?
A: -7.9% (inactive)

Q: With CCCOC(=O)Nc1sc2c(c1C(=O)OCC)CCC2 as the compound, how does the inhibition read?
A: -6.2% (inactive)

Q: With COc1ccc(C(=O)ON=C2c3ccccc3-c3ccccc32)cc1OC as the compound, how does the inhibition read?
A: 62.3% (active)

Q: Which inhibition does the source give for NC(=S)N/N=C(/Cc1ccccc1)c1ccc(-c2ccccc2)cc1 here?
A: 6.5% (inactive)

Q: Which inhibition does the source give for Cc1ccc(N(Cc2ccc(C(=O)N3CCCCC3)cc2)S(C)(=O)=O)cc1C here?
A: 13.9% (inactive)

Q: With CN(N)c1nc(N2CCCC2)nc(N2CCCC2)n1 as the compound, how does the inhibition read?
A: -2.9% (inactive)

Q: Which inhibition does the source give for CCOC(=O)c1c(NC(=O)C2CC2c2ccccc2)sc2c1CCC2 (centres undefined) here?
A: 77.8% (active)

Q: How did the inhibition turn out when CC(C)(O)C#Cc1ccc(C2C3=C(CC(C)(C)CC3=O)OC3=C2C(=O)CC(C)(C)C3)cc1 was run?
A: 1.5% (inactive)

Q: With Cc1ccc(N2NC(=O)/C(=C/c3ccc4c(c3)OCO4)C2=O)cc1Cl as the compound, how does the inhibition read?
A: 66.6% (active)

Q: How did the inhibition turn out when COc1cc(/C=c2\sc3nc4c(C)cc(C)cc4n3c2=O)cc(Br)c1O was run?
A: 5.3% (inactive)

Q: How did the inhibition turn out when COC(=O)c1sc(NC(=O)C(Sc2ccccc2)c2ccccc2)c(C#N)c1C (centres undefined) was run?
A: 10.9% (inactive)

Q: Which inhibition does the source give for O=C1/C(=C/c2ccc(Br)cc2)SC(=S)N1CCc1ccccc1 here?
A: 3.2% (inactive)

Q: For COC(=O)c1cc(S(=O)(=O)N2CCOCC2)ccc1Cl, which inhibition is on record?
A: -0.5% (inactive)

Q: How did the inhibition turn out when CCOC(=O)c1c(Nc2ccc(C)cc2)csc1C was run?
A: 5.4% (inactive)

Q: Which inhibition does the source give for COC(=O)c1sc(NC(=O)C2CCCCC2)c(C#N)c1C here?
A: 103% (active)

Q: How did the inhibition turn out when CC1CCOP(=O)(C(Nc2ccc([N+](=O)[O-])cc2)c2ccc(Br)cc2)O1 (centres undefined) was run?
A: -6% (inactive)

Q: CC(C)c1ccc(C=NCCCO)cc1 was tested. Which inhibition did it give?
A: -12.6% (inactive)

Q: How did the inhibition turn out when CCOC(=O)c1cnn(-c2ccccc2)c1NC(=O)c1ccc([N+](=O)[O-])cc1 was run?
A: 1.7% (inactive)

Q: O=C1/C(=C/c2ccc(-c3ccc(Cl)cc3C(=O)O)o2)Sc2ccccc21 was tested. Which inhibition did it give?
A: 99% (active)

Q: CCCCOc1ccc(C(=O)NCc2ccco2)cc1 was tested. Which inhibition did it give?
A: 6% (inactive)

Q: Which inhibition does the source give for O=C(Nc1cccc([N+](=O)[O-])c1)c1ccc2c(c1)C(=O)N(N1C(=O)c3ccccc3C1=O)C2=O here?
A: -5.9% (inactive)

Q: COC(=O)c1ccccc1NC(=O)c1ccc(Cl)cc1 was tested. Which inhibition did it give?
A: 72.5% (active)

Q: For O=C1CC(N2CCN(c3ccccc3F)CC2)C(=O)N1c1cccc(Cl)c1 (centres undefined), which inhibition is on record?
A: 5.6% (inactive)

Q: O=C(Nc1cccc(I)c1)c1ccc2c(c1)C(=O)N(CC1CCCO1)C2=O (centres undefined) was tested. Which inhibition did it give?
A: 6.2% (inactive)

Q: With Cc1ccc(-c2cc(C(=O)N3CC(C)CC(C)C3)c3ccccc3n2)cc1C (centres undefined) as the compound, how does the inhibition read?
A: -17% (inactive)

Q: For O=C(NC(=O)c1ccccn1)NC(c1ccccc1)c1ccccc1, which inhibition is on record?
A: -13% (inactive) and 2.8% (inactive)

Q: With COc1ccc(NC(=O)c2cccc(F)c2)cc1OC as the compound, how does the inhibition read?
A: 9.7% (inactive)

Q: For CC1(C)c2ccccc2N(CCO)C12C=Cc1cc([N+](=O)[O-])ccc1O2 (centres undefined), which inhibition is on record?
A: 0.7% (inactive)

Q: How did the inhibition turn out when COc1ccc(NCN2C(=O)CSC2=O)cc1Cl was run?
A: 5.1% (inactive)

Q: For O=C(Nc1cccc(O)c1)c1cc2nc(-c3ccc(F)cc3)cc(C(F)(F)F)n2n1, which inhibition is on record?
A: 4.4% (inactive)

Q: How did the inhibition turn out when CCc1ccc(N2C(=O)NC(=O)/C(=C\c3cc(Cl)c(O)c(Cl)c3)C2=O)cc1 was run?
A: 2.7% (inactive)

Q: With Cc1ccc(-c2csc(NC(=O)c3ccc(Cl)cc3)n2)cc1 as the compound, how does the inhibition read?
A: 7% (inactive)

Q: For Cc1ccc(/C=N/NC(=O)C2CC(=O)N(c3ccc(Cl)cc3)C2)cc1 (centres undefined), which inhibition is on record?
A: 4.9% (inactive)

Q: CCOc1ccccc1NC(=O)c1c(NC(=O)c2cccs2)sc2c1CCC(C)C2 (centres undefined) was tested. Which inhibition did it give?
A: 74.5% (active)

Q: For Cc1cc(NCCN2CCCCCC2)n2c(nc3ccccc32)c1C#N, which inhibition is on record?
A: -9.3% (inactive)

Q: With Cc1ccc(-c2cc(C(=O)Nc3ccccc3)c3ccccc3n2)cc1 as the compound, how does the inhibition read?
A: 9.3% (inactive)

Q: Cc1ccc(/C=C/C(=O)Nc2nc3ccc(S(C)(=O)=O)cc3s2)cc1 was tested. Which inhibition did it give?
A: -6.1% (inactive)

Q: For COc1ccc(/C=C2/SC(=S)NC2=O)cc1I, which inhibition is on record?
A: 7.7% (inactive)

Q: Which inhibition does the source give for COc1cc(C(C)=O)ccc1OC(=O)CN1C(=O)c2ccccc2C1=O here?
A: -2.9% (inactive)

Q: For Cc1ccc(-c2ccc(/C=C3\Sc4ccccc4C3=O)o2)c([N+](=O)[O-])c1, which inhibition is on record?
A: -1.6% (inactive)

Q: For Cc1c(Br)c(=O)[nH]c(=O)n1Cc1ccccc1, which inhibition is on record?
A: 0.2% (inactive)

Q: How did the inhibition turn out when Cc1cc(Cl)ccc1OCC(=O)O/N=C(\N)c1ccncc1 was run?
A: -14.4% (inactive)

Q: How did the inhibition turn out when COCCCNC(=O)COc1cc(C)c(Cl)c(C)c1 was run?
A: 5.1% (inactive)
